Experimental data: ChEMBL document CHEMBL3988442, “University of Dundee, Small-Polar-MMV Screening Library” (2021)

What was measured:
[1] = target: T1, Aspartate--tRNA(Asp/Asn) ligase (Mycobacterium tuberculosis (strain ATCC 25618 / H37Rv)) (UniProt P9WFW3); test: Assay for Asp RNA synthetase-1 from Mycobacterium tuberculosis; type: functional; design: scale not given: direction of the effect not stated beside the values; conditions: 30 µM; also: in the data most compounds retested in dose-response had high values
T1 sequence (whole entry): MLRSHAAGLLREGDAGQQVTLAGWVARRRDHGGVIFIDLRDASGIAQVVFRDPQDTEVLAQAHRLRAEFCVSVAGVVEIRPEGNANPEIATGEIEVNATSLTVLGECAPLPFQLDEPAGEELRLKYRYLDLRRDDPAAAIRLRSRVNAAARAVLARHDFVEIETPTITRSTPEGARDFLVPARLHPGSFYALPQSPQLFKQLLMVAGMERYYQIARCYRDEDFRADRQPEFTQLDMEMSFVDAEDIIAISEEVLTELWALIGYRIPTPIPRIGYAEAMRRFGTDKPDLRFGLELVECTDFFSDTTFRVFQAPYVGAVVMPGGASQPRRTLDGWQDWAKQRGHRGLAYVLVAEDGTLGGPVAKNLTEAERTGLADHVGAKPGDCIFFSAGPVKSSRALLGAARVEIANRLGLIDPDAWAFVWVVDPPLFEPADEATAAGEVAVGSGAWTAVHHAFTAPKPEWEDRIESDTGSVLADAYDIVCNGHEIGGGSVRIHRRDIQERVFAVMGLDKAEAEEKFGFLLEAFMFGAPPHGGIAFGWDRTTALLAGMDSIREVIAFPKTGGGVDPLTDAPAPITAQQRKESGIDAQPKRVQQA

[2] = target: Shiga toxin 2 (Escherichia coli O157:H7) (UniProt P09385+P09386); test: E. coli 0.157:H7 Shiga Toxin SOP - stx2 screening assay; type: functional; design: scale not given: direction of the effect not stated beside the values; conditions: 30 µM

SMILES	Percent Effect [1]	Percent Effect [2]
CCC(NC(=O)C1CCN(S(C)(=O)=O)CC1)c1ccc(OC)c(C)c1 (configuration not stated)	-5.17%	-11.6%
Cc1csc(NC(=O)CN2CCC(c3ccnn3CCO)CC2)n1	-8.82%	-16.7%
CN1C(=O)C(C)(C)COc2cc(NS(=O)(=O)c3ccccc3)ccc21	-5.61%	8.93%
Cc1nc(C)n(C2CCCN(C(=O)c3ccccc3C)C2)n1 (configuration not stated)	0.173%	18.2%
CN(C)CCNC(=O)c1cnc2c(c1)nc(-c1ccccc1Cl)n2C	3.74%	5.62%
O=C(c1cccs1)N1CCC(O)(CN2CCc3ccccc3C2)C1 (configuration not stated)	-5.2%	-25.3%
COCC(=O)N1CC[C@H]2C[C@@H](c3nnc(C4CC4)o3)O[C@@H]2C1	-1.34%	-18.9%
CC(NC(=O)NCCN1CCCCCC1=O)c1nncn1C (configuration not stated)	-7.63%	-18.6%
Fc1cnc(N2CCCC3(CN(Cc4ccncc4)CCO3)C2)nc1 (configuration not stated)	7.9%	-0.17%
O=C(c1cnccn1)N1CCc2ncnc(-c3cccnc3)c2CC1	-2.48%	-12.4%
CC(=O)N(Cc1noc(C)n1)C1CCN(Cc2ccon2)C1 (configuration not stated)	-1.5%	-70.9%
CN(CCc1ccccc1)C1CCCN(Cc2nccn2C)C1 (configuration not stated)	0.357%	-0.197%
Cc1ccc(C(NC(=O)CC2CCN(C(C)C)CC2)C(=O)O)cc1 (configuration not stated)	-0.279%	10.7%
c1cnn(CC2CCCN2c2ncnc3ccsc23)c1 (configuration not stated)	3.64%	16.1%
COc1cc(C(=O)N(Cc2cnn(C)c2)C(C)C)ccc1OCC(N)=O	0.225%	33%
O=C1[C@@H]2CCN(Cc3ccoc3)C[C@@H]2OCCN1c1ccccc1	-0.779%	4.03%
Cc1nc(Cn2nc(C3CCNCC3)n(Cc3ccccc3)c2=O)no1	-2.53%	-3.49%
Cc1noc(C(C)C)c1C(=O)N1CCCN(Cc2cscn2)CC1	-4.35%	-6.33%
Cc1nnc2n1CCN(CCC(=O)Nc1sccc1C#N)C2	1.26%	22.9%
COc1ccc(NC(=O)CCc2c(C)nc3cc(O)nn3c2C)cn1	-0.607%	-81.2%
Cc1ccccc1CSc1nc(N)cc(N2CCOC(C(N)=O)C2)n1 (configuration not stated)	3.12%	-13.5%
COc1ncccc1NC(=O)C1CCN(S(C)(=O)=O)CC1	-1.61%	-91.6%
CC(C)c1cc(NC(=O)CN2CCc3c(nc(C(C)C)n3C)C2)on1	-3.67%	-13.4%

SMILES	Percent Effect [1]	Percent Effect [2]
Cc1cc(C(F)(F)F)nn1CC(C)C(=O)Nc1ccncc1 (configuration not stated)	2.67%	-18.1%
O=C(NCC(F)(F)F)C1CSCN1S(=O)(=O)c1ccc(F)cc1 (configuration not stated)	-3.86%	-29.9%
CCn1ncc2c1C(COCC1CC1)CN(S(=O)(=O)N(C)C)C2 (configuration not stated)	-1.37%	-9.58%
O=C(CN1CCc2ccccc21)Nc1ccc(OC(F)F)cc1	0.418%	-7.39%
N#Cc1cccc(S(=O)(=O)NC2CCN(Cc3ccccc3)C2=O)c1 (configuration not stated)	-1.89%	8.07%
Cc1ccc2c(n1)N(C)CCN(C(=O)C1CC1)C2	9.78%	-13.9%
COc1ccc(C(=O)N2CCCC(C)C2)cc1F (configuration not stated)	0.26%	13.7%
COc1ccc2c(c1)OC1(CCN(Cc3ccc(F)cc3)CC1)CC2=O	-5.55%	17.6%
CC(C)c1cc(NC(=O)CN2CCCC2Cn2cccn2)on1 (configuration not stated)	-1.29%	29.8%
Cc1cnn(C2CCCN(C(=O)c3ccn(C)c(=O)c3)C2)c1 (configuration not stated)	-2.74%	22%
Cc1ccc(CNC(=O)Nc2cc(C(F)(F)F)c[nH]c2=O)cn1	-6.46%	8.32%
CCOC(=O)NC(CNC(=O)c1ccccn1)CC(C)C (configuration not stated)	-2.16%	-4.01%
Cc1cc(C)n(CCC(=O)N2CCC(c3nc(C(C)C)no3)CC2)n1	2.47%	-18.2%
COc1ccc(OCCCN2CCOC(Cn3cccn3)C2)cc1 (configuration not stated)	-0.393%	5.03%
O=C([C@@H]1C[C@H]2[C@H](CCN2Cc2nccs2)O1)N1CCOCC1	2.29%	-22.3%
CC(=O)NCCNC(=O)CN1CCN(Cc2nccn2C)C(C)C1 (configuration not stated)	2.19%	2.09%
CNC(=O)c1cc(S(=O)(=O)C(C)C)cs1	-3.82%	-3.3%
CCN1CCN(S(=O)(=O)c2cc(C)c(Cl)cc2Cl)CC1	-2.59%	-47.6%
CN(Cc1cnn(C)c1)C(=O)NC1CCN(Cc2ccccn2)CC1	5.83%	-5.06%
N#Cc1cccc(SCCS(N)(=O)=O)c1	0.306%	-7.47%
CCc1nc(C2CCCN2C(=O)c2ccc3c(c2)nc(C)n3C)no1 (configuration not stated)	-0.367%	2.43%
Cc1nnc2n1CCN(C(=O)COCCOc1ccccc1)C2	-0.422%	-37.2%
Cc1oncc1C(=O)N1CCC2(C1)CN(c1cccnc1)C(=O)CN2C (configuration not stated)	-6.17%	-13.7%
